A selection: hits, their analogues and other compounds. The true share with any hit is near 10%.
Gal4-VP16 FLuc – Gal4-VP16 reporter inhibition counter-screen | Potency, µM (series often up to 53.6 µM), inactives show at the highest dose activity, negative = inhibition, actives largely listed as inhibitors | Drosophila S2 Gal4-VP16 UAS-luciferase, luminescence, 20 h | 310,000 tested, 3.5% active | AID 2546;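 further: Gal4-VP16 expression switched on by copper sulfate through the metallothionein promoter; on the % scale 0 is the no-effect control and ±100 the full control effect; nearly all actives have a fitted effect of over 50% in size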
KB-V1 MDR tox – KB-V1 MDR subline cytotoxicity. KB-V1 MDR cells viability, CellTiter-Glo, 72 h. Potency, µM (doses to about 46.1 µM), actives largely listed as cytotoxic. 400,000 tested, 3.4% active; further: on the % scale 0 is the no-effect control and ±100 the full control effect; nearly all actives have a fitted effect of over 60% in size
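Cells of the MDR subline KB-V1 are plated, dosed with compound at multiple concentrations, and incubated 72 h at 37 degrees C; CellTiter-Glo is then added and luminescence read after 10 min.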
RORgamma inh – ROR gamma (mouse) transcription inhibition. 310,000 tested, 5.4% active. Potency, µM (doses to about 53.6 µM), for the others: top-dose activity change, negative = inhibition, usual class: inhibitors. AID 2551. Drosophila S2 Gal4-RORgamma UAS-luciferase reporter, 20 h. P51450; further: on the % scale 0 is the no-effect control and ±100 the full control effect; nearly all actives have a fitted effect of over 60% in size
Target sequence (P51450 whole entry, looked up, the tested form may be a part): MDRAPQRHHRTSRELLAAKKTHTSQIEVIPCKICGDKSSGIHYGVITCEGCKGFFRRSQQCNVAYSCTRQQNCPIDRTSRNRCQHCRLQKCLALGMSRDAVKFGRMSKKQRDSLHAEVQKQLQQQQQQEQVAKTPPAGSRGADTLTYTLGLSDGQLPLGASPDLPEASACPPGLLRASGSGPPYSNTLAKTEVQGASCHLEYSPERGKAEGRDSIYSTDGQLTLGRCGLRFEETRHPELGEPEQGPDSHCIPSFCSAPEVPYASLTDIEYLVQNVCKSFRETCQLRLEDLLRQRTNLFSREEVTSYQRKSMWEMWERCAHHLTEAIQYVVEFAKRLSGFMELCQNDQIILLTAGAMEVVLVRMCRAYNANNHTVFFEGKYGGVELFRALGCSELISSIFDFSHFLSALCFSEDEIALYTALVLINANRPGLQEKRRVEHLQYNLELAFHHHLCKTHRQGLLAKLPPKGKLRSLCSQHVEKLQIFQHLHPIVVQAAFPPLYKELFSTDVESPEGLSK
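ROR gamma transcriptional activity was tracked as Gal4-UAS luciferase output in stably transfected Drosophila Schneider cells, with compound added 1 hr before 700 uM copper sulfate induction and a 20 hr ambient-temperature incubation.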
MCF10A rereplic – DNA re-replication induction in MCF 10a cells; MCF 10A DNA re-replication, Hoechst nuclear intensity, 48 h; Potency, µM (titrated, usually from 46.1 µM), for inactives: at the top dose activity, positive = re-replication, hits mostly activators; 350,000 tested, 2.9% active; AID 624296; further: % of control where 0% means no effect; nearly all actives have a fitted effect of over 50% in size
SW480 rereplic – inducers of DNA re-replication in SW480 colon cancer cells; SW480 DNA re-replication, Hoechst DNA content imaging, 48 h; 340,000 tested, 1.8% active; Potency, µM (doses to about 46.1 µM), for inactives: at the top dose re-replication activation, usual class: activators; further: % of control where 0% means no effect; nearly all actives have a fitted effect of over 55% in size
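SW480 cells exposed to compounds for 48 hr at 37 C, 5% CO2, then Hoechst-stained 40 min. Nuclear DNA content imaged by fluorescence scanning (405 nm excitation, 500-530 nm emission); re-replication scored as increased high-intensity nuclei.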
KB-3-1 cytotox – kills parental KB-3-1 adenocarcinoma cells; 400,000 tested, 1.4% active; KB-3-1 viability, CellTiter-Glo ATP luminescence, 72 h; AID 1347075; Potency, µM (top dose mostly 46.1 µM), usual class: cytotoxic; further: on the % scale 0 is the no-effect control and ±100 the full control effect; nearly all actives have a fitted effect of over 60% in size
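Cells are dispensed, compounds pinned in, plates held at 37 °C for 72 h, then CellTiter-Glo is added and luminescence read after 10 minutes. Cell line: parental KB-3-1 in phenol-red-free DMEM, 10% FBS.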
An asterisk follows results filed as active; i = inactive; u = inconclusive; x = no result given; ! = not active in a repeat; [ ] = another dose, or the depositor's remark. The call rests on the fitted dose curve; in most records, active means well fitted curve in the direction sought with a large enough effect; inconclusive means small, poorly fitted or top-dose-only effect, or another doubt; inactive means no such curve, though single readings can be large; an effect the other way counts as inactive or inconclusive. Potency means the concentration at half of the fitted maximal effect.

SMILES	Gal4-VP16 FLuc	KB-V1 MDR tox	RORgamma inh	MCF10A rereplic	SW480 rereplic	KB-3-1 cytotox
COCCCNC(=O)C1CCN(C(=O)c2cnn(-c3ccccc3)c2-n2cccc2)CC1	x	i	x	x	x	i
COc1ccc(C(CCN2CCCCC2)c2c(OC)cc(OC)c3c(-c4ccccc4)cc(=O)oc23)cc1 (stereo unspecified)	u	i	u	u	1.64µM*	u
CCOc1ccc(NC(=O)Cn2cc(C(=O)c3ccc(C)c(C)c3)c(=O)c3cc4c(cc32)OCCO4)cc1	x	u	x	x	x	i
O=C(Cc1cc(=O)[nH][nH]1)N/N=C/c1c(Cl)cccc1Cl	u	u	20.7%	u	7.1%	i
CCCCn1c(-c2csc(CC)c2)n[nH]c1=S	u	i	0.794µM*	3.2%	-8.1%	i
Cc1cccc(-c2c3c(=O)n(C)c(=O)n(C)c3c3cnc4ccccc4n23)c1	x	i	x	x	x	i
O=c1c2c(-c3cccs3)csc2ncn1/N=C/c1ccc(OC(F)F)cc1	0.4%	14.6µM*	26.2%	-1.0%	-1.3%	i
COC(=O)Cn1c(CN2CCOCC2)nc2c1c(=O)n(C)c(=O)n2C	4.9%	i	-15.9%	18.4%	1.1%	i
Nc1nc(NCc2ccc(Cl)cc2)c2[nH]cnc2n1	x	i	x	x	x	i
CN1CCN(c2nc(-c3ccccc3C(F)(F)F)nc3ccccc23)CC1	2.6%	x	-17.6%	x	x	x
CN1CCCN(S(=O)(=O)c2cccc(C(F)(F)F)c2)c2nc3ccccc3nc21	x	i	x	20.6µM*	u	i
COC(=O)C1=C(C)N(Cc2ccco2)C(=O)C1	21.5%	i	10µM*	4.1%	-3.5%	i
CC(=O)Nc1cccc(NC(=O)Nc2ccc(C(C)=O)cc2)c1	0.2%	i	-19.0%	12.3%	-5.1%	i
COc1cccc(CNC(=O)c2sc3ncccc3c2-n2c(C)ccc2C)c1OC	x	i	x	x	x	i
CCN1CCN(CCCNC(=O)c2cc3c(=O)n(C)c4ccccc4c3s2)CC1	x	i	x	x	x	i
O=C(O)/C=C/C(=O)NNC(=O)c1ccccc1Br	-16.0%	i	11.2µM*	-27.7%	-3.2%	i
CCCCOc1cccc(C(=O)Nc2ccc(NC(=O)c3cccs3)cc2)c1	0.1µM*	i	u	7.31µM*	6.51µM*	i
O=S(=O)(c1ccc2ccccc2c1)n1nc(-c2ccco2)nc1NCc1cccc(Cl)c1	x	i	x	x	x	i
O=C(NCc1ccc(Cl)cc1)c1ccc(NC(=O)N2CC3CCCN3c3ccccc32)cc1 (stereo unspecified)	x	i	x	x	x	i
Cc1ccc(SCc2ccc(C(=O)Nc3cccc([N+](=O)[O-])c3)cc2)cc1	u	i	-31.5%	4.11µM*	8.2µM*	i
O=C(Nc1ccc(Oc2ccccc2)cc1)C1CCCO1 (stereo unspecified)	-1.5%	i	40.9%	7.31µM*	u	i
Cn1nc(C(F)(F)F)c(/C=N/OC(=O)c2ccccc2)c1Sc1ccc(Cl)cc1	-26.5%	i	11.8%	2.3%	u	u
COCCN(C(=S)Nc1cccc(C)c1C)C(C)c1ccco1 (stereo unspecified)	u	i	11.2µM*	8.3%	1.1%	i
Cc1cccc(N2CCN(C(=O)CN3C(=O)COc4ccc(S(=O)(=O)N5CCC(C)CC5)cc43)CC2C)c1 (stereo unspecified)	x	i	x	x	x	i
COc1ccc(-c2cc(C(=O)N3CCN(C(c4ccccc4)c4ccccc4)CC3)no2)cc1OC	-2.9%	i	17.2%	10.3µM*	-1.4%	i
SMILES	Gal4-VP16 FLuc	KB-V1 MDR tox	RORgamma inh	MCF10A rereplic	SW480 rereplic	KB-3-1 cytotox
Cc1cc(C)cc(NC(=S)N2CC(C)OC(C)C2)c1 (stereo unspecified)	u	i	15.8µM*	-1.3%	0.8%	i
O=C(NCCc1nc2ccccc2n1CCO)C1CCCCC1	x	i	x	x	x	u
N#CCCn1cc(/C=N/NC(N)=S)c(-c2ccc(-c3ccccc3)cc2)n1	3.16µM*	i	1.12µM*	u	u	i
COc1ccc(C2CC(c3ccccc3)=NN2C(=O)CCC(=O)O)cc1 (stereo unspecified)	u	i	u	4.5%	-1.8%	i
CCC(=O)NC(=S)Nc1cccc(NC(=O)c2ccccc2)c1	u	i	5.01µM*	4.3%	12.3%	i
Cn1cc(Br)c(C(=O)NC(=S)N2CCN(c3ccccn3)CC2)n1	12.6µM*	i	3.98µM*	-1.0%	u	i
COc1nc2cc(C)ccc2cc1-c1noc(-c2cccnc2)n1	-18.4%	x	-2.6%	x	x	x
CO[C@H]1COC(=O)[C@H](C)NC(=O)[C@@H](C)COC(=O)C/C=C\[C@@H]1C	-4.6%[10 µM]	x	-1.3%[10 µM]	x	x	x
Cc1ccccc1-c1cnc(C(O)c2ccc(F)c(F)c2)[nH]1 (stereo unspecified)	x	i	x	x	x	i
Cc1ccc(NNC(N)=S)cc1Cl	5.01µM*	i	u	-3.1%	1.4%	i
O=C(/C=C/c1ccccc1Cl)N1CCCN(C(=O)/C=C/c2ccccc2Cl)CC1	-7.6%	i	31.1%	29.5%	3.3%	i
CCOc1ccc(CNC(=S)NCc2ccc(OCC)cc2)cc1	u	u	10µM*	11.2%	2.6%	u
CC(=O)Nc1ccc(NC(=O)c2nc(SCc3ccccc3F)ncc2Cl)cc1	x	i	x	x	x	u
Cc1noc(C)c1COc1ccc(C(=O)NNC(=O)c2ccccc2F)cc1	x	i	x	10.3%	11.6µM*	u
CCOc1cc(CNC2CCCC2)ccc1OCc1ccccc1Cl	3.9%	20.6µM*	-14.1%	u	117.5%	u
CCCN(C(=O)Nc1cn(CC(C)C)c(=O)c2ccccc12)c1ccc(F)cc1	x	u	x	x	x	i
CCCc1cc(-c2n[nH]c(=S)n2CC(C)C)cs1	11.2µM*	i	3.55µM*	23.9%	-3.3%	i
Cc1c(NCc2cc(Cl)cc(Cl)c2O)c(=O)n(-c2ccccc2)n1C	5.3%	20.6µM*	u	u	12.3%	i
COC(=O)c1sccc1NC(=O)c1cc(-c2ccc(C)cc2C)nc2ccccc12	2.5%	u	-13.3%	11.6µM*	2.0%	u
O=C(O)C1(O)CC(O)C(O)C(O)C1 (stereo unspecified)	0.9%	x	-11.4%	x	x	x
CS(=O)(=O)c1nc(-c2ccccc2)cc(-c2ccccc2)c1C#N	u	i	10µM*	2.91µM*	6.51µM*	u
